HEK cytotox – HEK 293 cell cytotoxicity | HEK 293 viability, ATP luminescence (CellTiter-Glo), 48-72 h | Potency, µM (top dose mostly 115 µM), for the others: at the highest dose activity change, negative = cytotoxicity, actives largely listed as inhibitors | 94,000 compounds, 6.6% hits | AID 1345083; note: nearly all actives have a fitted effect of over 60% in size
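Pintool-delivered compounds were incubated with HEK 293 cells (250 cells/well) at 37 degree Celsius for 48 or 72 hr. ATP-dependent luminescence (CellTiter-Glo) then reported remaining viable cells.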
NPR1 antag – human Npr1 receptor antagonism. AID 1347048. HEK293 hNpr1 GloSensor cGMP, ANP-stimulated luminescence. P16066. Potency, µM (top dose mostly 46.3 µM), without a hit: at the highest dose activity change, negative = inhibition, most hits filed as inhibitors. 76,000 compounds, 1.6% hits; calls by dose curve; note: nearly all actives have a fitted effect of over 60% in size
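Compound pre-incubated 30 min at room temperature on GloSensor-loaded HEK293 cells stably carrying hNpr1 and the pGS-40F cGMP biosensor. Stimulation uses hNppA at 0.1 nM final; luminescence is taken at baseline and 20 min post-agonist.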
GPT2 inhibitor – blocks human glutamate pyruvate transaminase 2; Potency, µM (doses to about 57.7 µM), inactives show top-dose activity change, negative = inhibition, usual class: inhibitors; AID 1671188; Recombinant GPT2, coupled pyruvate oxidase/HRP Amplex Red fluorescence; 100,000 compounds, 0.25% hits; note: nearly all actives have a fitted effect of over 60% in size
Target sequence (Q8TD30 whole entry, looked up): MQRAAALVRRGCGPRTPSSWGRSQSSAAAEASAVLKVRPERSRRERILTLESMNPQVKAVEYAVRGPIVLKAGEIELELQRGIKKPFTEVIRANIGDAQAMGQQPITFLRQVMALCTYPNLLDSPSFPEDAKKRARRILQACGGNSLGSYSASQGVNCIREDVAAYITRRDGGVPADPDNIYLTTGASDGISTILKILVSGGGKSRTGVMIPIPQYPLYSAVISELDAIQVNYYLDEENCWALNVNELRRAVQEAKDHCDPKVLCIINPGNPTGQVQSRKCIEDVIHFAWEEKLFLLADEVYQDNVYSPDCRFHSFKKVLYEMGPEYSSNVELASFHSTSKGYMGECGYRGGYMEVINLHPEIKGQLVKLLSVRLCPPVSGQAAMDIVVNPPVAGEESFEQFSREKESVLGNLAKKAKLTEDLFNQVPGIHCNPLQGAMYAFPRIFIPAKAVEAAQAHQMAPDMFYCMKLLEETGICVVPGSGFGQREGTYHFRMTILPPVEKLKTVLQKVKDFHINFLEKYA
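Fluorescence read-out: pyruvate from GPT2 turnover coupled to pyruvate oxidase, HRP and Amplex Red (0.2mM ThPP, 0.2U/mL PO and HRP, 50uM Amplex final). Substrates 250uM a-KG, 2mM L-alanine; enzyme 10ng/uL; 30 min RT.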
NIH3T3 tox – kills NIH 3T3 cells; Potency, µM (doses to about 96.7 µM), for inactives: at the highest dose activity change, negative = cytotoxicity, hits mostly inhibitors; 94,000 compounds, 4.3% hits; NIH 3T3 viability, CellTiter-Glo ATP luminescence, 48-72 h; AID 1345082; note: nearly all actives have a fitted effect of over 55% in size
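NIH 3T3 cells at 400 cells/well received 23 nL of compound by pintool and were incubated 48 or 72 h at 37 °C. Viability was read as ATP-coupled CellTiter-Glo luminescence.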
FLuc inh – inhibitors of firefly (Photinus pyralis) luciferase; P08659; purified P. pyralis luciferase, luminescence, biochemical; Potency, µM (titrated, usually from 115 µM), usual class: inhibitors; 76,000 compounds, 2.5% hits; AID 1347043; note: nearly all actives have a fitted effect of over 65% in size
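FLuc 10nM, D-luciferin 10uM, ATP 10uM, Mg acetate 10mM, Tris acetate pH 7.5, Tween/BSA; cpd qHTS; enzyme added last; CCD luminescence.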
Numbers without * were called inactive; i = inactive; ? = inconclusive; · = no result shown; [ ] = another dose, or the depositor's remark. An excerpt weighted towards active compounds, which were near 10% of everything screened. Unless noted, calls come from the whole dose curve; as a rule, active = well fitted curve in the direction sought with a large enough effect; inconclusive = small, poorly fitted or top-dose-only effect, or another doubt; inactive = no such curve, though single readings can be large; an effect the other way counts as inactive or inconclusive. % is set by controls: 0 for no effect and ±100 for the full control effect; potency is the fitted concentration of half-maximal effect.

SMILES	HEK cytotox	NPR1 antag	GPT2 inhibitor	NIH3T3 tox	FLuc inh
C[S+](=O)([O-])CCn1ncc2cc(OCc3cccc(-c4cccc(F)c4)c3)ccc21	?	39.8µM*	-5.4%[88.5 µM]	?	?
Cn1c(CN2C[C@H](O)C[C@H]2c2nc(-c3ccc(OC(F)(F)F)cc3)no2)nc2ccccc21	?	-7.4%	-24.8%	-27.4%	39.8µM*
COc1ccc(C(=O)NCc2nnc3ccc(-c4ccc(F)cc4)nn23)c(OC)c1	-15.9%	18.4%	-10.0%	-8.9%	i
CC(=O)N1CCC(Cc2noc(-c3ccccc3)n2)C1 (centres undefined)	?	4.4%	i	-12.6%	i
CC(C)c1ccccc1OCC(=O)c1ccc2c(c1)N(CC(=O)N1CCCCC1)C(=O)CO2	?	-3.3%	i	?	i
O=C(NCCN[S+](=O)([O-])c1ccccc1)c1cccc(-c2ccsc2)c1	50.1µM*	·	i	?	·
Cc1cccc(C(=O)N2CCC3(CC2)CC(Cc2ccc(F)cc2)CCO3)c1 (centres undefined)	44.7µM*	-15.7%	-7.6%	?	i
CNC(=O)c1cc(C2CC2)nc2onc(C3CCN(C(=O)Nc4ccc(C)c(F)c4)C3)c12 (centres undefined)	44.7µM*	·	·	?	·
Cc1ccccc1N1CCN(C(=O)c2ccc3c(c2)N(C)C2CCCCCN2C3=O)CC1 (centres undefined)	44.7µM*	0.4%	i	?	i
COc1ccc(CN2Cc3[nH]cnc3C[C@H]2c2nc(-c3ccc(C(F)(F)F)cc3)no2)cc1	?	-23.8%	-2.1%	?	39.8µM*
CC[C@H]1CN(C(=O)N2CCOCC2)CC[C@H]1CC(=O)Nc1nccs1	?	3.1%[70.6 µM]	-10.3%[88.5 µM]	50.1µM*	i
Cc1ccc2nc([C@H]3CCN(C(=O)c4ccccc4)C3)[nH]c2c1	?	-1.0%[70.6 µM]	?	-2.0%[174 µM]	i
Cc1ccc(Oc2c(CCC(=O)NC(C)C)c(C)nn2-c2ccccc2)cc1	?	-2.7%	-1.2%	?	i
COc1ccc(C(=O)N2CC(Oc3ccccc3-c3nc(-c4cnccn4)no3)C2)cn1	?	0.7%	2.0%	-3.7%	i
O=c1ncn(CC2CC2)c2ccc(-c3ccc4c(c3)OCO4)nc12	2.6%[172 µM]	1.7%[70.6 µM]	3.3%[88.5 µM]	?	44.7µM*
COc1cc(Nc2nc(-c3cccc(OC)c3OC)no2)cc(OC)c1OC	?	-23.0%	-38.5%	?	i
CC1CCN(c2ncncc2-c2nc(-c3ccccc3)no2)CC1	79.4µM*	2.2%	3.7%	?	?
COCc1nc(C2CCCN(C(=O)Nc3cccc(F)c3C)C2)no1 (centres undefined)	-21.1%	-1.2%	-10.5%	-21.7%	?
CSc1ccc(-c2cccc(CN3CCC(NC(=O)Nc4ccc(Cl)cc4)CC3)c2)cc1	22.4µM*	·	·	12.6µM*	·
O=C(Cc1ccccn1)NC1CCCN(CCn2nc3n(c2=O)CCCC3)C1 (centres undefined)	-2.7%	·	·	-19.9%	·
CCc1ccc(NC(=O)Cn2c(-c3ccc(Cl)cc3)nc(C)c(CCO)c2=O)cc1	39.8µM*	-4.0%	i	44.7µM*	i
Cc1cccc(-c2cccc(CN3CCC(NC(=O)c4ccccc4F)CC3)c2)c1	?	·	0.6%	39.8µM*	·
CCCCCC(=O)N[C@H]1C[C@@H](Cc2cc(COc3ccccc3)on2)C1(C)C	?	?	-45.7%[88.5 µM]	39.8µM*	i
COc1ccccc1NC(=O)Nc1cccc(-c2nnc3n2CCCC3)c1	?	-0.4%	-5.0%	?	?
CCOc1ccc(C(=O)Nc2cccc(-c3nnc4n3CCCC4)c2)cc1	?	-25.1%	i	?	25.1µM*
SMILES	HEK cytotox	NPR1 antag	GPT2 inhibitor	NIH3T3 tox	FLuc inh
C[C@]1(CO)[C@H]2Cc3sc(NC(=O)c4cccc(F)c4)nc3[C@@H](CC(=O)N3CCOCC3)[C@]2(C)CC[C@H]1O	-26.9%	3.1%	-25.4%	-2.4%	i
Cc1nc2c(c(-c3ccc(O)cc3)n1)CN(Cc1ccc(C(F)(F)F)cc1)CCC2	31.6µM*	?	-6.3%	?	i
CN1C(=O)c2cccn2CC1CNC(=O)c1cc2ccccc2[nH]1 (centres undefined)	-26.2%	-0.9%	i	-7.1%	i
CCOCCNC(=O)C1CCCCN1Cc1ccc(-c2cccs2)cc1 (centres undefined)	?	·	i	39.8µM*	·
CC[C@H]1CN(C(=O)Nc2cccc(OC)c2)CC[C@H]1CC(=O)NCc1ccccc1	-13.2%[172 µM]	-12.6%[70.6 µM]	i	-29.8%[174 µM]	i
c1ccc2c(c1)COC1(CCNC1)CN2CC1CCCCC1 (centres undefined)	79.4µM*	·	i	31.6µM*	·
Cc1cccc(CN2CCc3ncc(C(=O)NCCC(C)C)n3CC2)c1	39.8µM*	-8.3%[70.6 µM]	-12.6%[88.5 µM]	?	i
Cc1ccc(C2Cn3nnc(C(=O)N4CCN(C(=O)c5ccccc5F)CC4)c3CO2)cc1 (centres undefined)	?	?	i	-21.4%	i
CC1=C[C@@H](CNCc2ccncc2)[C@H](C(C)C)C[C@H]1Cc1nnc(-c2ccc([N+](=O)[O-])cc2)o1	39.8µM*	-6.1%	2.6%	?	i
Cc1cc(NC(=O)c2ccc3c(c2)N(C)C2CCCCN2C3=O)ccc1F (centres undefined)	?	-24.2%	i	?	22.4µM*
COCc1ccc2c(c1)c(OC(C)(C)C(=O)NCCCn1ccnc1)nn2Cc1ccccc1	-16.8%	-1.0%	i	22.4µM*	i
O=C(c1ccccc1F)N1CCCN(CCn2nc3n(c2=O)CCCC3)CC1	3.1%	·	·	-20.5%	·
C[S+](=O)([O-])N1CCC(Cn2ccc3c(N4CCOCC4)nc(-c4cccc(C(N)=O)c4)cc32)CC1	-13.8%	-0.3%	1.5%	?	i
COc1ccccc1C(=O)N1CCc2nc(C(C)C)nc(-c3ccc(O)cc3)c2C1	-9.7%	-0.4%	0.6%	-27.8%	i
C[S+](=O)([O-])CCn1ncc2cc(OCC3CCN(C(=O)c4cccc(F)c4F)CC3)ccc21	?	-2.7%	-0.5%	-19.2%	i
O=C(c1cc(-c2cnccc2Cl)c2cccn2n1)N1CCCC1	?	·	-15.0%	?	·
O=C(NC1CCN(Cc2ccc(-c3ccsc3)cc2)C1)c1ccccc1 (centres undefined)	44.7µM*	·	i	?	·
COc1ccc(-c2ccc3ncc(Nc4cccc(Cl)c4)n3n2)cn1	44.7µM*	?	?	?	i
Cc1nc2c(c(-c3ccc(O)cc3)n1)CN(Cc1ccc(OC(F)(F)F)cc1)CCC2	35.5µM*	?	-13.5%	?	i
COc1cccc(CN(C)C2CCCc3ccccc32)c1 (centres undefined)	?	3.2%[70.6 µM]	i	?	i
O=[S+]([O-])(NC1CCCN(c2ccc3nnc(C4CC4)n3n2)C1)c1cccc(C(F)(F)F)c1 (centres undefined)	?	·	·	5.62µM*	·
CN(CCc1noc(C2CN(Cc3ccc(Cl)c(F)c3)C2)n1)S(C)(=O)=O	39.8µM*	-0.6%	-7.6%	?	i
CN1Cc2ccccc2NCCC1=O	-9.5%	·	·	?	·
C#CCNC(=O)c1cc(-c2ccccc2OC)c2cnn(C)c2n1	-16.3%	·	-6.9%	-25.0%	·

Screening results as filed in PubChem.
